# Laboratory results: PubChem BioAssay (NCATS)
# Values without a mark were called inactive. Records with an inconclusive call do not appear. A call without a number means that no potency is given here. Activity calls are given as the source filed them. The call rests on the fitted dose curve; in most records, active means well fitted activation curve with a large enough effect; inconclusive means small, poorly fitted or top-dose-only effect; inactive means flat fitted curve, though single readings scatter.
# Assay: Cellular Toxicity (caspase-3) SK-N-SH (AID 661)
# Conditions: SK-N-SH caspase-3 activation, qHTS; series mostly up to 91.7 µM
# Procedure, shortened: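 Caspase 3/7 activation is measured as a luminescence increase from aminoluciferin released by substrate cleavage in SK-N-SH cells after 16 hr compound treatment; values are AC50 from concentration-response curves.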
row,Structure (SMILES),Potency
1,CC(C#N)CCC#N (stereo not drawn),inactive
2,Nc1cc(Cl)ccc1Cl,inactive
3,Nc1cccc(Cl)c1,inactive
4,ClCc1ccccc1,inactive
5,COc1c(C(C)(C)C)cc([N+](=O)[O-])c(C)c1[N+](=O)[O-],inactive
6,O=S(=O)(Cl)c1ccccc1,inactive
7,C=CCOCC1CO1 (stereo not drawn),inactive
8,c1ccoc1,inactive
9,Clc1ccccc1,inactive
10,ClC(Cl)(Cl)C(Cl)(Cl)Cl,inactive
11,CCOC(=O)C1OC1(C)c1ccccc1 (stereo not drawn),inactive
12,C/C=C/CC#N,inactive
13,ClC(Cl)C(Cl)Cl,inactive
14,Oc1c(Cl)cccc1Cl,inactive
15,Brc1cccc(-c2ccccc2)c1,inactive
16,C=CCO,inactive
17,OCCCCO,inactive
18,Nn1cnnc1,inactive

row,Structure (SMILES),Potency
1,BrCCc1ccccc1,inactive
2,Cc1ccccc1[N+](=O)[O-],inactive
3,CCCCOC(=O)c1ccccc1N,inactive
4,Clc1cc(Cl)c(Cl)c(Cl)c1,inactive
5,Cc1ccc(N)c(C)c1,inactive
6,C1CC2OC2CC1C1CO1 (stereo not drawn),inactive
7,CN(C)C(=O)Cl,inactive
8,CC(=O)NNc1ccccc1,inactive
9,Cc1ccc(N=C=O)cc1N=C=O,inactive
10,O=C(Cl)OCc1ccccc1,inactive
11,CCN(CC)N=O,inactive
12,OCC(Cl)CCl (stereo not drawn),inactive
13,CC(C)CON=O,inactive
14,CC(C)(Cl)[N+](=O)[O-],inactive
15,C[N+](=O)[O-],inactive
16,CC(C)OC(=O)Cc1ccccc1,inactive
17,ClCC(Br)CBr (stereo not drawn),inactive

# Assay: Cellular Toxicity (caspase-3) H-4-II-E (AID 663);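 further: cells exposed to compound for 16 hr before readout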
# Conditions: H-4-II-E rat hepatoma; Potency: caspase-3 activation; series mostly up to 92.2 µM
# Procedure, shortened: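 Apoptosis induction is scored as increased luminescence from caspase 3/7 substrate cleavage in rat hepatoma H-4-II-E cells exposed to compound for 16 hr. Activity is scaled between DMSO and 100 uM tamoxifen.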
row,Structure (SMILES),Potency
1,CC(C#N)CCC#N (stereo not drawn),inactive
2,Nc1cc(Cl)ccc1Cl,inactive
3,Nc1cccc(Cl)c1,inactive
4,ClCc1ccccc1,inactive
5,COc1c(C(C)(C)C)cc([N+](=O)[O-])c(C)c1[N+](=O)[O-],inactive
6,O=S(=O)(Cl)c1ccccc1,inactive
7,C=CCOCC1CO1 (stereo not drawn),inactive
8,c1ccoc1,inactive
9,Clc1ccccc1,inactive
10,ClC(Cl)(Cl)C(Cl)(Cl)Cl,inactive
11,C/C=C/CC#N,inactive
12,ClC(Cl)C(Cl)Cl,inactive
13,Oc1c(Cl)cccc1Cl,inactive
14,Brc1cccc(-c2ccccc2)c1,inactive
15,C=CCO,inactive
16,OCCCCO,inactive

row,Structure (SMILES),Potency
1,Nn1cnnc1,inactive
2,BrCCc1ccccc1,inactive
3,Cc1ccccc1[N+](=O)[O-],inactive
4,CCCCOC(=O)c1ccccc1N,inactive
5,Clc1cc(Cl)c(Cl)c(Cl)c1,inactive
6,Cc1ccc(N)c(C)c1,inactive
7,C1CC2OC2CC1C1CO1 (stereo not drawn),inactive
8,CN(C)C(=O)Cl,inactive
9,CC(=O)NNc1ccccc1,inactive
10,C=CC(=O)OC,inactive
11,CCN(CC)N=O,inactive
12,OCC(Cl)CCl (stereo not drawn),inactive
13,CC(C)(Cl)[N+](=O)[O-],inactive
14,C[N+](=O)[O-],inactive
15,ClCC(Br)CBr (stereo not drawn),inactive

# Assay: Cellular Toxicity (caspase-3) Hek293 (AID 664);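 further: cells exposed to compound for 16 h at 37 °C before readout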
# Conditions: HEK293 caspase-3 activation, DMSO = 0%, 100 µM tamoxifen = 100%; at 92.2 µM (top of the series)
# Procedure, shortened: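 Activation of caspase-3/7 is measured as increased luminescence from cleaved peptide-aminoluciferin substrate in HEK293 cells treated 16 hours at 37 °C. AC50 values come from Hill-equation fits of concentration-response data.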
row,Structure (SMILES),caspase-3 activation [%]
1,CC(C#N)CCC#N (stereo not drawn),0.584
2,Nc1cccc(Cl)c1,5.51
